Results as given in PubChem BioAssay (NCATS).
Several values for one entry are separate records, joined by “and”; a condition that tells them apart may be missing. Equal entries are not always repeated. Results filed as inconclusive are left out. Where a call stands in place of a potency, no number is given. Activity calls are given as the source filed them. Unless noted, calls come from the whole dose curve; as a rule, active = well fitted curve in the direction sought with a large enough effect; inconclusive = small, poorly fitted or top-dose-only effect, or another doubt; inactive = no such curve, though single readings can be large; an effect the other way counts as inactive or inconclusive.

How the values were obtained:
[1] = Cell Viability - Hek293 (AID 427;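 active = compounds whose dose-response curve shows a full or clear partial loss of cell viability, called from curve shape rather than a numeric limit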;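 note: potency is the fitted concentration of half-maximal effect; cells exposed to compound for 40 hours at 37 °C before reading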); conditions: qHTS
Procedure, shortened: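 HEK293 cells in complete medium were exposed to compound for 40 hr at 37 °C, then cellular ATP was read by CellTiter-Glo luminescence. Data were normalized to DMSO (basal) and 100 uM tamoxifen (100% inhibition), and AC50 came from Hill fits.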

[2] = Cell Viability - SK-N-SH (AID 435; calls by dose curve; note: potency is the fitted concentration of half-maximal effect); conditions: SK-N-SH neuroblastoma cell viability qHTS
Procedure, shortened: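 qHTS cytotoxicity: CellTiter-Glo ATP luminescence after 40 h compound exposure of human neuroblastoma SK-N-SH cells at 37 °C. AC50 derived by Hill-equation fitting, with DMSO as basal and 100 uM tamoxifen as full inhibition.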

[3] = Cell Viability - N2a (AID 540); conditions: N2a mouse neuroblastoma cell viability; activity change, negative = cytotoxicity: at 92.2 µM (top of the series); note: nearly all actives have a fitted effect of over 45% in size
Procedure, shortened: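 CellTiter-Glo ATP luminescence, read 20 min after reagent at room temperature, reported viability following 40 h compound treatment at 37 °C. N2a mouse neuroblastoma cells seeded 1500/well; Hill equation gave AC50.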

[4] = Cellular Toxicity (caspase-3) HepG2 (AID 654); conditions: HepG2 caspase-3 activation, luminescence, 0% = DMSO only, 100% = tamoxifen; series mostly up to 92.2 µM;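 note: cells exposed to compound for 16 hours before reading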
Procedure, shortened: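 Caspase 3/7 activation is measured as a luminescence increase (aminoluciferin substrate) after 16 h compound exposure of human hepatocarcinoma HepG2 cells. AC50 values are Hill fits, scaled between DMSO baseline and 100 uM tamoxifen stimulation.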

[5] = MultiTox-Fluor Cytotoxicity Assay - LYMP1-001 - Dead Cells (AID 946); conditions: LYMP1-001 lymphoblastoid cells, dead-cell protease fluorescence; series mostly up to 92.2 µM
Procedure, shortened: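 LYMP1-001 lymphoblastoid cells (2500/well) treated 16 h at 37 C. Dead-cell protease cleavage of bis-AAF-R110 read at Ex/Em 485/520. Normalized to DMSO and 15 uM tetraoctylammonium bromide; AC50 from Hill fits.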

[6] = Cell Viability - LYMP1-002 - Assay at 16 hr (AID 948); conditions: LYMP1-002 lymphoblastoid cell viability; series mostly up to 92.2 µM
Procedure, shortened: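 ATP luminescence (CellTiter-Glo) was measured after 16 hr compound exposure at 37 C of 2500 lymphoblastoid LYMP1-002 cells per well. Concentration-response curves were fitted with the Hill equation to give AC50.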

[7] = Cell Viability - LYMP2-003 (AID 965); conditions: LYMP2-003 lymphoblastoid cell viability; series mostly up to 92.2 µM;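 note: cells exposed to compounds for 24 h before reading; nearly all actives have a fitted effect of over 50% in size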; note: potency is the fitted concentration of half-maximal effect
Procedure, shortened: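 CellTiter-Glo luminescence quantified ATP loss after 24 h compound treatment of LYMP2-003 lymphoblastoid cells at 37 C. Titration series were fitted with the standard Hill equation to give AC50.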

[8] = Cell Viability - LYMP2-024 (AID 988); conditions: LYMP2-024 lymphoblastoid cell viability; series mostly up to 92.2 µM; note: nearly all actives have a fitted effect of over 60% in size; note: potency is the fitted concentration of half-maximal effect
Procedure, shortened: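 Cytotoxicity was taken as a decrease in ATP (CellTiter-Glo luminescence) after 24 hr compound exposure at 37 C of LYMP2-024 lymphoblastoid cells, 2500 cells/well. Concentration-response data were fitted to the Hill equation to give AC50.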

[9] = Cell Viability - LYMP2-026 (AID 989); conditions: LYMP2-026 lymphoblastoid cell viability, qHTS; series mostly up to 92.2 µM; note: nearly all actives have a fitted effect of over 50% in size
Procedure, shortened: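 Cytotoxicity read as ATP-dependent luminescence (CellTiter-Glo, 30 min room temperature) after 24 h compound treatment at 37 C. LYMP2-026 lymphoblastoid line seeded at 2500 cells/well; AC50 derived by standard Hill equation.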

[10] = Cell Viability - LYMP1-002 - Assay at 24 hr (AID 993); conditions: LYMP1-002 lymphoblastoid cells viability; series mostly up to 92.2 µM
Procedure, shortened: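 qHTS cytotoxicity at 24 h: CellTiter-Glo ATP luminescence in lymphoblastoid line LYMP1-002 incubated with compound at 37 °C. Concentration-response modeled with the Hill equation for AC50; tetraoctylammonium bromide served as positive control.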

[11] = qHTS assay for small molecule agonists of retinoid X receptor alpha signaling (AID 588544); conditions: HEK293T RXRa-UAS-bla, beta-lactamase reporter, 18 h; 530 nm emission
[12] = target: Retinoic acid receptor RXR-alpha (Homo sapiens) (UniProt P19793); experiment: qHTS assay for small molecule antagonists of retinoid X receptor alpha signaling (AID 588546; active = well fitted inhibition curve with a large enough effect in the signal ratio, with a control signal flat, not every such curve was filed as active; the % refers to the signal ratio;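 note: cells stimulated with 9-cis-retinoic acid as agonist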); conditions: HEK293T RXRa-UAS-bla, beta-lactamase ratio, antagonist mode
Sequence of Retinoic acid receptor RXR-alpha (Homo sapiens) (P19793 whole entry, looked up): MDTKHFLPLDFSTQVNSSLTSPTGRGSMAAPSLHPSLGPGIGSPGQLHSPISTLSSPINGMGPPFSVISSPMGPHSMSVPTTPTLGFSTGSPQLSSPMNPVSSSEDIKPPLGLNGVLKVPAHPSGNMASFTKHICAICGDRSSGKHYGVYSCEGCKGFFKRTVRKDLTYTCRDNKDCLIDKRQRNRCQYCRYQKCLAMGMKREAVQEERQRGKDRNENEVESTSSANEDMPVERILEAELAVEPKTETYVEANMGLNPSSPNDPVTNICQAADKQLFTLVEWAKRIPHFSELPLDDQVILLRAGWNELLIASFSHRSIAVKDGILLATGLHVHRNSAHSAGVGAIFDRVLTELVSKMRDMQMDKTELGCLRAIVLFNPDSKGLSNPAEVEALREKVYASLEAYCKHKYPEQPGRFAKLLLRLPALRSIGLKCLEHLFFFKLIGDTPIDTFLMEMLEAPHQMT
Procedure, shortened: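 Beta-lactamase reporter inhibition, read as CCF4 fluorescence ratio (ex 405, em 460/530 nm) after 2 h at RT. HEK293T UAS-bla cells, 2500/well, were stimulated with 9-cis-RA at 500 or 100 nM final alongside test compound for 18 h at 37 C.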

[13] = target: Tumor necrosis factor (Homo sapiens) (UniProt P01375); experiment: qHTS assay to identify small molecules that stimulate Tumor Necrosis Factor-alpha (TNF-alpha) secretion (AID 651757; active = well fitted curve in the direction sought with a large enough effect in the signal ratio; the % refers to the signal ratio); conditions: Human cells, HTRF 665/615 ratio; series mostly up to 92.2 µM
Sequence of Tumor necrosis factor (Homo sapiens) (P01375 whole entry, looked up): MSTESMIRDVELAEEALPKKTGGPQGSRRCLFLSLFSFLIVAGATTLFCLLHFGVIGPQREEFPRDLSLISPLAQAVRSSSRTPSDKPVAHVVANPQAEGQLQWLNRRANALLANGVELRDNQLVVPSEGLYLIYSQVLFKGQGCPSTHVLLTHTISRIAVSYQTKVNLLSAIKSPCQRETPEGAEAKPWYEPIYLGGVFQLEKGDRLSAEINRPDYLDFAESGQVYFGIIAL
Procedure, shortened: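 Secreted TNF-alpha quantified by TR-FRET sandwich of two labeled anti-TNF-alpha antibodies, incubated 3 hr at room temperature. Preceded by 17 hr, 37 C compound treatment of THP-1 cells at 3000 cells/well.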

[14] = target: Nuclear receptor ROR-gamma (Homo sapiens) (UniProt P51449); experiment: qHTS assay for small molecule antagonists of the retinoid-related orphan receptor gamma (ROR-gamma) signaling pathway (AID 651802); conditions: ROR-gamma antagonist cell reporter assay; series mostly up to 92.2 µM; note: nearly all actives have a fitted effect of over 60% in size; note: potency is the fitted concentration of half-maximal effect
Sequence of Nuclear receptor ROR-gamma (Homo sapiens) (P51449 whole entry, looked up): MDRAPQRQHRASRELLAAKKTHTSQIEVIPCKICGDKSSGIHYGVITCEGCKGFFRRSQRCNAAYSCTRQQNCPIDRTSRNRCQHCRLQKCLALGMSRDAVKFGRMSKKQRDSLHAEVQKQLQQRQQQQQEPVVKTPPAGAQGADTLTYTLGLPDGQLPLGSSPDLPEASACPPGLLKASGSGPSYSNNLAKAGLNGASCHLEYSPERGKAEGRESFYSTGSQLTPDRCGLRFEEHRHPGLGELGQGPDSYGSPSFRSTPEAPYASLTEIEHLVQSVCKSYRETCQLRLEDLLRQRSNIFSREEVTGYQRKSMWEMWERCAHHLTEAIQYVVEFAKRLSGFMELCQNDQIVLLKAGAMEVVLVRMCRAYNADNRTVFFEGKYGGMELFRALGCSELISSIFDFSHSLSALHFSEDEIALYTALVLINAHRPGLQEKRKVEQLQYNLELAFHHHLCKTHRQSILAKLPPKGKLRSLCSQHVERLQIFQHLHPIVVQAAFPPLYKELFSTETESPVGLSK
Procedure, shortened: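 Luminescence (One-Glo, 30 min RT) measured 16 h after compound addition and doxycycline induction at 37C. Reporter: RORE-luciferase under TET-inducible ROR-gamma in CHO cells.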

[15] = qHTS assay for small molecule agonists of the antioxidant response element (ARE) signaling pathway measured by Nrf2-dependant transcriptional activity (AID 720636; active = well fitted curve in the direction sought with a large enough effect in the repeat runs; an effect the other way counts as inactive or inconclusive;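 note: HepG2 cells with an ARE-driven luciferase reporter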); conditions: ARE-luc HepG2, Nrf2 luciferase reporter, 16 h; series mostly up to 92.4 µM
Procedure, shortened: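 ONE-Glo luminescence, read 30 min after reagent addition at room temperature, reflected ARE reporter activity in HepG2 cells that had been incubated with compound for 16 hr at 37 C in 1% dialyzed FBS.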

[16] = qHTS assay for cell viability of the p53RE-bla HCT-116 cell line (AID 743292); conditions: p53RE-bla HCT-116 viability, ATP luminescence, 16 h; series mostly up to 95 µM; note: nearly all actives have a fitted effect of over 55% in size
Procedure, shortened: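 After plating at 4,000 cells per well and a 5 h rest at 37 C, HCT-116 cells carrying p53RE-bla received test chemicals in DMSO. Sixteen hours later at 37 C, CellTiter-Glo was added and luminescence recorded following 30 min at room temperature.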

[17] = Cellular Toxicity (caspase-3) Mesangial (AID 660); conditions: mesangial cells, normalized: DMSO 0%, 100 µM tamoxifen 100%; series mostly up to 91.7 µM;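 note: combined caspase 3 and 7 activity read by Caspase-Glo luminescence; cells exposed to compound for 16 h before the caspase read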
Procedure, shortened: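 Caspase 3/7 activation measured by Caspase-Glo 3/7 luminescence (20 min, room temperature) following 16 h exposure of mesangial cells (1000/well); AC50 from Hill-equation fit, normalized to DMSO and 100 uM tamoxifen.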

[18] = Cellular Toxicity (caspase-3) Hek293 (AID 664); conditions: HEK293 caspase-3 activation, DMSO = 0%, 100 µM tamoxifen = 100%; at 92.2 µM (top of the series);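 note: cells exposed to compound for 16 h at 37 °C before readout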
Procedure, shortened: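 Concentration-response qHTS: caspase 3/7 activation measured by luminescent aminoluciferin substrate cleavage after 16 h compound exposure of Hek 293 cells. AC50 from Hill equation, with DMSO as basal and 100 uM tamoxifen as 100%.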

[19] = MultiTox-Fluor Cytotoxicity Assay - LYMP1-002 - Dead Cells (AID 960); conditions: LYMP1-002 lymphoblastoid cells, dead-cell protease fluorescence; series mostly up to 46.1 µM; note: nearly all actives have a fitted effect of over 60% in size
Procedure, shortened: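 Dead-cell fluorescence (Ex/Em 485/520) after 16 h compound exposure at 37 C of LYMP1-002 lymphoblastoid cells in complete medium; AC50 by Hill equation, with data scaled between DMSO and 15 uM tetraoctylammonium bromide.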

[20] = target: Thyroid hormone receptor beta (Homo sapiens) (UniProt P10828); experiment: qHTS assay for small molecule agonists of thyroid hormone receptor beta signaling (AID 588545; calls by dose curve); conditions: TR-UAS-bla GripTite HEK 293, beta-lactamase ratio, agonist mode, 18 h; series mostly up to 76.7 µM
Sequence of Thyroid hormone receptor beta (Homo sapiens) (P10828 whole entry, looked up): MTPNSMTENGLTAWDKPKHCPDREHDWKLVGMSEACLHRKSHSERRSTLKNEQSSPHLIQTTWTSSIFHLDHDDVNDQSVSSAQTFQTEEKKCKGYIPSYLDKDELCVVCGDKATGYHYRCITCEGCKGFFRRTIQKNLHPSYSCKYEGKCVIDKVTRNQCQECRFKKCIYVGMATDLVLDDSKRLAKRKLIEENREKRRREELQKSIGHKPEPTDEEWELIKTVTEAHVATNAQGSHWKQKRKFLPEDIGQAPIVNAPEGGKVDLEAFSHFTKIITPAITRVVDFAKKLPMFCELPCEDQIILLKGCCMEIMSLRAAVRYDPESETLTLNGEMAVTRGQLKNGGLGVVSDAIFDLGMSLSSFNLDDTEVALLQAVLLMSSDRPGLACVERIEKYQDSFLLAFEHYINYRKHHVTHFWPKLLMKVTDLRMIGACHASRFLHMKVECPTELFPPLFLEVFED
Procedure, shortened: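 HEK 293 TR-UAS-bla; agonist mode; 18 hrs, 37 C; CCF4, ex 405/em 460 and 530 nm; norm. T3 10 nM = 100%, DMSO = 0%; Hill fit → EC50, efficacy.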

ClCC(Cl)Cl
Potency [1]: > 92 µM (inactive)
Potency [2]: > 92 µM (inactive)
Potency [3]: inactive
outcome [4]: inactive
outcome [5]: inactive
outcome [6]: inactive
Potency [7]: inactive
Potency [8]: inactive
Potency [9]: inactive
Potency [10]: inactive
max response [11]: -11.1%
max response [12]: 7.8% (inactive)
outcome [13]: inactive
Potency [14]: inactive
Potency [15]: inactive
Potency [16]: inactive

C[N+](=O)[O-]
Potency [1]: > 92 µM (inactive)
Potency [2]: > 92 µM (inactive)
Potency [3]: inactive
outcome [4]: inactive
outcome [17]: inactive
caspase-3 activation [18]: -0.684% (inactive)
outcome [5]: inactive
outcome [6]: inactive
Potency [19]: inactive
Potency [7]: inactive
Potency [8]: inactive
Potency [9]: inactive
Potency [10]: inactive
max response [11]: -4.73%
Potency [20]: inactive
max response [12]: 4.36% (inactive)
outcome [13]: inactive
Potency [14]: inactive
Potency [15]: inactive
Potency [16]: inactive

O=[N+]([O-])c1ccccc1CCl
Potency [1]: > 92 µM (inactive)
Potency [2]: > 92 µM (inactive)
Potency [3]: inactive
outcome [4]: inactive
outcome [17]: inactive
caspase-3 activation [18]: 0.434% (inactive)
outcome [5]: inactive
outcome [6]: inactive
Potency [19]: inactive
Potency [7]: inactive
Potency [8]: inactive
Potency [9]: inactive
Potency [10]: inactive
max response [11]: -8.73%
Potency [20]: inactive
max response [12]: -4.02% (inactive)
outcome [13]: inactive
Potency [14]: 42.2 µM (active)
Potency [15]: inactive
Potency [16]: inactive

ClCc1ccccn1
Potency [1]: > 92 µM (inactive)
Potency [2]: > 92 µM (inactive)
Potency [3]: inactive
outcome [4]: inactive
outcome [17]: inactive
caspase-3 activation [18]: 0.273% (inactive)
outcome [5]: inactive
outcome [6]: inactive
Potency [19]: inactive
Potency [7]: inactive
Potency [8]: inactive
Potency [9]: inactive
Potency [10]: inactive
max response [11]: -5.13% and -0.246%
Potency [20]: inactive
max response [12]: -12.8% (inactive) and -17% (inactive)
outcome [13]: inactive
Potency [14]: inactive
Potency [15]: inactive
Potency [16]: inactive

CN(C)c1ccc(N)cc1
Potency [2]: 41.7 µM (active)
activity change, negative = cytotoxicity [3]: -109% (active)
outcome [4]: inactive
outcome [17]: inactive
caspase-3 activation [18]: 2.4% (inactive)
outcome [5]: inactive
Potency [19]: inactive
Potency [7]: 50.1 µM (active)
Potency [8]: 50.1 µM (active)
max response [11]: -18.3%
Potency [20]: inactive
max response [12]: -17.1% (inactive)

Nc1cc(Cl)ccc1Cl
Potency [1]: > 92 µM (inactive)
Potency [2]: > 92 µM (inactive)
Potency [3]: inactive
outcome [4]: inactive
outcome [17]: inactive
caspase-3 activation [18]: -0.435% (inactive)
outcome [5]: inactive
outcome [6]: inactive
Potency [19]: inactive
Potency [7]: inactive
Potency [8]: inactive
Potency [9]: inactive
Potency [10]: inactive
max response [11]: -19.1%
Potency [20]: inactive
max response [12]: 3.06% (inactive)
outcome [13]: inactive
Potency [14]: inactive
Potency [15]: inactive

ClC(Br)Br
Potency [1]: > 92 µM (inactive)
Potency [2]: > 92 µM (inactive)
Potency [3]: inactive
outcome [4]: inactive
outcome [17]: inactive
caspase-3 activation [18]: -0.91% (inactive)
outcome [5]: inactive
outcome [6]: inactive
Potency [19]: inactive
Potency [7]: inactive
Potency [8]: inactive
Potency [10]: inactive
max response [11]: -3.88%
Potency [20]: inactive
max response [12]: 0.0478% (inactive)
outcome [13]: inactive
Potency [14]: inactive
Potency [15]: inactive
Potency [16]: inactive
